Laboratory results published in PubChem BioAssay (NCATS).
Results filed as inconclusive are left out. Entries that show only a call come without a potency. Values without a mark were called inactive. Active and inactive are the calls of the source. Calls follow the shape of the dose curve; as a rule, active = well fitted inhibition curve with a large enough effect; inconclusive = small, poorly fitted or top-dose-only effect; inactive = flat fitted curve, though single readings scatter. *1 amine or outer side, *2 acyl side, *3 side chain or, on linkers, in order; H or OH if unused. Where a SMILES comes first, the peptide text is derived from it. Bridges are numbered along the chain shown (N, C = ends). [ ]: non-standard residue; d: D form. The star is where a group is joined. ξ: configuration not given here. X10 = NC1=NCCC(C(N[*:1])C(=O)[*:2])N1; ΔAla(3-NHCONH2) = NC(=O)NC=C(N)C(=O)O; ξβ3hOrn = NCCCC(N)CC(=O)*; Dap = NC[CH](N)C(=O)O

Legend:
[1] = molecular target: Glutathione peroxidase 1 (Homo sapiens) (UniProt P07203); assay: Primary qHTS Assay for Inhibitors of Recombinant Selenoprotein Glutathione Peroxidase 1 (GPX1) (AID 1845191); settings: recombinant GPX1, GR-coupled NADPH fluorescence, 15 min; series mostly up to 48.8 µM
Chain of Glutathione peroxidase 1 (Homo sapiens) (P07203 whole entry, looked up): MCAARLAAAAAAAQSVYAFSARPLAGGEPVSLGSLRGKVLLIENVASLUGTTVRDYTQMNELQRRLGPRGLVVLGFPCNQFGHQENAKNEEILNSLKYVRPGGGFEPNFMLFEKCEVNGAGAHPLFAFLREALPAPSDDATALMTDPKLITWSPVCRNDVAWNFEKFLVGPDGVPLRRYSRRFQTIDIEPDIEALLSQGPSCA
Method in brief: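 Recombinant GPX1 (10 nM final) was preincubated with compound for 30 min at room temperature, then reacted with 1 mM GSH, 0.5 mM CHP, 0.5 mM NADPH and 100 nM glutathione reductase; NADPH fluorescence (340/450 nm) was read at 0 and 15 min.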

[2] = molecular target: Phospholipid hydroperoxide glutathione peroxidase GPX4 (Homo sapiens) (UniProt P36969); assay: Primary qHTS Assay for Inhibitors of Recombinant Selenoprotein Glutathione Peroxidase 4 (GPX4) (AID 1845192); settings: recombinant GPX4, GR-coupled NADPH fluorescence, 15 min; series mostly up to 50 µM
Chain of Phospholipid hydroperoxide glutathione peroxidase GPX4 (Homo sapiens) (P36969 whole entry, looked up): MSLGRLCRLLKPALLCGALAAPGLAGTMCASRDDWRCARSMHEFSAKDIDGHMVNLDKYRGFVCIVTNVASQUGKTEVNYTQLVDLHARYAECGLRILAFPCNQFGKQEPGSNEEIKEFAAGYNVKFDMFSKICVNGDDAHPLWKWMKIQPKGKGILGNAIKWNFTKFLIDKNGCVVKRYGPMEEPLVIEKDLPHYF
Method in brief: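 GR-coupled readout: 100 nM GR, 1 mM GSH, 0.5 mM NADPH; NADPH fluorescence (ex 340/em 450 nm) read at t=0 and after 15 min RT. GPX4 200 nM, preincubated 30 min with compound; substrate 0.5 mM CHP.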
Also: nearly all actives have a fitted effect of over 65% in size.
Potency is read from the fitted curve at half-maximal effect.

Row | Structure (SMILES) | Potency [1] | Potency [2] | outcome [1] | activity change, negative = inhibition [2]
1 | CCCCCOc1ccccc1/C(=C\SC)n1ccnc1 | inactive | inactive | – | –
2 | Cc1cccc(N(C)C(=S)Oc2ccc3c(c2)C2CCC3C2)c1 (stereo not drawn) | inactive | inactive | – | –
3 | Cc1cccc(C)c1NC(=O)c1cc(S(N)(=O)=O)c(Cl)cc1O | inactive | inactive | – | –
4 | Cc1c(C)c2c(c(C)c1OC(=O)CCC(=O)OCCO)CC[C@@](C)(CCC[C@H](C)CCC[C@H](C)CCCC(C)C)O2 | inactive | inactive | – | –
5 | CCOC(=O)Oc1ccc(CCNC(=O)[C@H](CCSC)NC(C)=O)cc1OC(=O)OCC | inactive | inactive | – | –
6 | CCC(C(=O)OCCN1CCOC(c2ccccc2)C1C)c1ccccc1 (stereo not drawn) | inactive | inactive | – | –
7 | Cc1ccc(O)cc1 | inactive | inactive | – | –
8 | CCCC(=O)O[C@]1(C(=O)CC)CC[C@H]2[C@@H]3CCC4=CC(=O)CC[C@]4(C)[C@H]3[C@@H](O)C[C@@]21C | inactive | inactive | – | –
9 | OCCc1ccccc1 | inactive | inactive | – | –
10 | CC(C)C(=O)Nc1cccc(C2CN3CCSC3=N2)c1 (stereo not drawn) | inactive | inactive | – | –
11 | CC(=O)/C=C/C=C1/C2CCC(C2)C1(C)C (stereo not drawn) | inactive | inactive | – | –
12 | CCCCC(O)/C=C(C)/C=C/C=C/C(=O)N1CCCC1=O (stereo not drawn) | inactive | inactive | – | –
13 | CCOC(=O)C1=C(C)NC(C)=C(C(=O)OCC)C1c1ccccc1/C=C/C(=O)OC(C)(C)C | inactive | inactive | – | –
14 | NC(=O)C1(N2CCCCC2)CCN(CCCN2c3ccccc3CCc3ccc(Cl)cc32)CC1 | inactive | inactive | – | –
15 | NCCCC(N)CC(=O)NCC1NC(=O)C(CO)NC(=O)C(N)CNC(=O)C(C2CCN=C(N)N2)NC(=O)C(=CNC(N)=O)NC1=O (stereo not drawn) (H-[Dap]S[Dap](ξβ3hOrn)[ΔAla(3-NHCONH2)][X10]; lactam 1-C; configuration not given here) | – | – | inactive [at 0.4 µM] | 3.67% [at 0.409 µM]
16 | CO/N=C(/C(=O)N[C@@H]1C(=O)N2C(C(=O)[O-])=C(C[n+]3ccn4ncccc43)CS[C@H]12)c1nsc(N)n1 | 20.2 µM (active) | 17.8 µM (active) | – | –
17 | CNC(=O)c1cnn(-c2nc(N)c3ncn([C@@H]4O[C@H](CO)[C@@H](O)[C@H]4O)c3n2)c1 | inactive | inactive | – | –
18 | CN1C(=O)CC(C)(c2ccccc2)C1=O (stereo not drawn) | inactive | inactive | – | –
19 | C[C@@H](C1=C(CCN(C)C)Cc2ccccc21)c1ccccn1 | inactive | inactive | – | –
20 | COC(=O)C1=C(C)NC(C)=C(C(=O)OCCc2ccc(N3CCN(C(c4ccccc4)c4ccccc4)CC3)cc2)C1c1cccc([N+](=O)[O-])c1 (stereo not drawn) | inactive | inactive | – | –
21 | CN1C(CSCC(F)(F)F)Nc2cc(Cl)c(S(N)(=O)=O)cc2S1(=O)=O (stereo not drawn) | inactive | inactive | – | –
22 | CCCCCN(CCCOC)C(=O)C(CCC(=O)O)NC(=O)c1ccc(Cl)c(Cl)c1 (stereo not drawn) | inactive | inactive | – | –
23 | C[C@H]1C[C@H]2[C@@H]3CCC4=CC(=O)C=C[C@]4(C)[C@H]3C(=O)C[C@]2(C)[C@@]1(O)C(=O)CO | inactive | inactive | – | –
24 | [O-][n+]1cccc(/C(Cl)=N/OC[C@@H](O)CN2CCCCC2)c1 | inactive | inactive | – | –
25 | CC(=O)N[C@@H](CCC(N)=O)C(=O)O | inactive | inactive | – | –

Row | Structure (SMILES) | Potency [1] | Potency [2] | outcome [1] | activity change, negative = inhibition [2]
26 | C[N+]1(C)CCC(OC(=O)C(O)(c2ccccc2)C2CCCC2)C1 (stereo not drawn) | inactive | inactive | – | –
27 | CC(C)(Oc1ccc(Cl)cc1)C(=O)OCCCOC(=O)C(C)(C)Oc1ccc(Cl)cc1 | inactive | inactive | – | –
28 | CCC(=O)O[C@]1(C(=O)COC)[C@@H](C)C[C@H]2[C@@H]3CCC4=CC(=O)C=C[C@]4(C)C3(F)[C@@H](O)C[C@@]21C (stereo partly drawn) | inactive | inactive | – | –
29 | CCC[C@H](N[C@@H](C)C(=O)N1[C@H](C(=O)O)C[C@@H]2CCCC[C@@H]21)C(=O)OCC | inactive | inactive | – | –
30 | Cc1ccc2c(Cl)cc(Cl)c(O)c2n1 | inactive | inactive | – | –
31 | CN(C)CCCOC1(Cc2ccccc2)CCCCCC1 | inactive | inactive | – | –
32 | CC(CC(C#N)(c1ccccc1)C(C)C)N(C)C (stereo not drawn) | inactive | inactive | – | –
33 | CCCCCCCCCCCCCCCC[N+](C)(C)Cc1ccccc1 | inactive | inactive | – | –
34 | CCOc1c(N2CCOCC2)cnn(C)c1=O | inactive | inactive | – | –
35 | CC(=O)N(CC(O)CO)c1c(I)c(C(=O)NCCO)c(I)c(C(=O)NCC(O)CO)c1I (stereo not drawn) | inactive | inactive | – | –
36 | CCCCCC1Nc2cc(C(F)(F)F)c(S(N)(=O)=O)cc2S(=O)(=O)N1 (stereo not drawn) | inactive | inactive | – | –
37 | CN1CCCN=C1/C=C/c1cccs1 | inactive | inactive | – | –
38 | COc1c(C)c2c(c(O)c1C/C=C(\C)CCC(=O)OCCN1CCOCC1)C(=O)OC2 | inactive | inactive | – | –
39 | N=C(N)c1ccc(OCCCOc2ccc(C(=N)N)cc2)cc1 | inactive | inactive | – | –
40 | CC(Oc1c(Cl)cccc1Cl)C1=NCCN1 (stereo not drawn) | inactive | inactive | – | –
41 | COc1ccc2c(c1)c(CC(=O)OC/C=C(\C)CC/C=C(\C)CCC=C(C)C)c(C)n2C(=O)c1ccc(Cl)cc1 | inactive | inactive | – | –
42 | O=C1NCCN1CCN1CCC(c2cn(-c3ccc(F)cc3)c3ccc(Cl)cc23)CC1 | inactive | inactive | – | –
43 | N#C/C(=C1/SC[C@@H](c2ccc(Cl)cc2Cl)S1)n1ccnc1 | inactive | inactive | – | –
44 | CC(C)NCCCC1(C(N)=O)c2ccccc2-c2ccccc21 | inactive | inactive | – | –
45 | Cc1cc(O)c2c(O)c3c(O)cccc3cc2c1 | inactive | inactive | – | –
46 | CCOC(=O)NNc1nncc2ccccc12 | inactive | inactive | – | –
47 | CCCCC/C=C\C/C=C\CCCCCCCC(=O)NC(C)c1ccccc1 (stereo not drawn) | inactive | inactive | – | –
48 | CC(=O)OCC(=O)[C@@]1(O)CCC2C3CCC4=CC(=O)CC[C@]4(C)C3[C@@H](O)C[C@@]21C (stereo partly drawn) | inactive | inactive | – | –
49 | CCOc1ccc(NS(=O)(=O)c2ccc(N)cc2)nn1 | inactive | inactive | – | –
